{"source": "PubChem BioAssay", "note": "Activity calls are given as the source filed them.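 How the source made its calls: active means compounds whose cell count with miR-34 switched on is under 0.7 times the count with it off; inactive means the rest.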", "data": [{"test": "viability loss with induced miR-34 in A549 – imaging, A549 dox-inducible miR-34, nuclei and caspase counts, primary screen (AID 1347080); further: test concentration not given here", "conditions": "A549 miR-34 inducible, Hoechst nuclei count, 48 h; stronger effect = lower value; cell number ratio, induced over uninduced", "values": [{"smiles": "COc1ccc(/C=C/C(=O)CC(=O)/C=C/c2ccc(OC)c(OC)c2)cc1OC", "fold change": "0.864 (inactive)"}, {"smiles": "COc1cc(/C=C\\c2ccc(OC)c(O)c2)cc(OC)c1", "fold change": "0.917 (inactive)"}, {"smiles": "CCCCC/C=C\\C/C=C\\C/C=C\\C/C=C\\CCCC(=O)NC(CO)CO", "fold change": "0.961 (inactive)"}, {"smiles": "CCCCC/C=C\\C/C=C\\C/C=C\\C/C=C\\CCCC(=O)NCCF", "fold change": "1 (inactive)"}, {"smiles": "c1cc(N2CCNCC2)c2cc[nH]c2c1", "fold change": "0.865 (inactive)"}, {"smiles": "CCCCC/C=C\\C/C=C\\C/C=C\\C/C=C\\CCCC(=O)NC[C@@H](C)O", "fold change": "0.961 (inactive)"}, {"smiles": "CCCCC/C=C\\C/C=C\\C/C=C\\C/C=C\\CCCC(=O)NCCOP(=O)(O)O", "fold change": "0.994 (inactive)"}, {"smiles": "CCCCCCCC/C=C\\CCCCCCCC(=O)OC[C@@H](COP(O)(O)=S)OC", "fold change": "1.15 (inactive)"}, {"smiles": "CCCCC/C=C\\C/C=C\\C/C=C\\C/C=C\\CCCC(=O)Nc1ccc2c(C)cc(=O)oc2c1", "fold change": "0.937 (inactive)"}, {"smiles": "CCN1C[C@@]2(COC)C3[C@@H](OC)[C@H]4[C@H]1C3([C@@H]1C[C@@]3(O)[C@H](OC(=O)c5ccccc5)[C@@H]1[C@]4(OC(C)=O)[C@@H](O)[C@@H]3OC)[C@H](OC)C[C@H]2O", "fold change": "0.989 (inactive)"}, {"smiles": "CCCCC/C=C\\C/C=C\\C/C=C\\C/C=C\\CCCC(=O)Nc1ccc(O)cc1C", "fold change": "1.03 (inactive)"}, {"smiles": "CCCN(CCCN)N(O)N=O", "fold change": "1.05 (inactive)"}, {"smiles": "c1cc2cc(N3CCNCC3)ccc2cn1", "fold change": "0.956 (inactive)"}, {"smiles": "CCCCC/C=C\\C/C=C\\C/C=C\\C/C=C\\CCCC(=O)NCC(O)CC(=O)O", "note": "(stereo not drawn)", "fold change": "1.07 (inactive)"}, {"smiles": "COc1ccc(S(=O)(=O)N(CCO)c2ccccc2CN(C)C/C=C/c2ccc(Cl)cc2)cc1", "fold change": "1.03 (inactive)"}, {"smiles": "CCCCC/C=C\\C/C=C\\C/C=C\\C/C=C\\CCCC(=O)Nc1cccc([N+](=O)[O-])c1", "fold change": "0.95 (inactive)"}, {"smiles": "CN=C(NS(=O)(=O)c1ccc(Cl)cc1)N1C[C@H](c2ccccc2)C(c2ccc(Cl)cc2)=N1", "fold change": "0.982 (inactive)"}, {"smiles": "CCCCC/C=C\\C/C=C\\C/C=C\\C/C=C\\CCCC(=O)Nc1cccc(O)c1", "fold change": "0.942 (inactive)"}, {"smiles": "CCCCC/C=C\\C/C=C\\C/C=C\\C/C=C\\CCCC(=O)N[C@@H](C)C(=O)O", "fold change": "0.941 (inactive)"}, {"smiles": "C=C1[C@@H](C)[C@H]2[C@H](Cc3ccccc3)NC(=O)C23[C@H](OC(C)=O)/C=C/[C@](C)(O)C(=O)[C@@H](C)C/C=C/[C@H]3[C@@H]1O", "note": "(stereo partly drawn)", "fold change": "1.3 (inactive)"}, {"smiles": "COc1ccc2cc(C(C#N)OC(=O)OCC3OC3c3ccccc3)ccc2c1", "note": "(stereo not drawn)", "fold change": "0.914 (inactive)"}, {"smiles": "COc1ccc(/C=C\\c2cc(OC)cc(OC)c2)cc1", "fold change": "1.08 (inactive)"}, {"smiles": "CCCCC/C=C\\C/C=C\\C/C=C\\C/C=C\\CCC(C)C(=O)NCCF", "note": "(stereo not drawn)", "fold change": "1.05 (inactive)"}, {"smiles": "CCCCC/C=C\\C/C=C\\C/C=C\\C/C=C\\CCCC(=O)NC", "fold change": "0.953 (inactive)"}, {"smiles": "CCCC[C@@H](C)C(OC(=O)C[C@@H](CC(=O)O)C(=O)O)C(C[C@@H](C)C[C@H](O)CCCC[C@@H](O)C[C@H](O)[C@H](C)N)OC(=O)C[C@@H](CC(=O)O)C(=O)O", "note": "(stereo partly drawn)", "fold change": "0.933 (inactive)"}, {"smiles": "O=NN(O)N1CCC[C@H]1C(=O)O", "fold change": "0.944 (inactive)"}, {"smiles": "C=C(C)[C@@H]1CCC(C)=C[C@H]1c1c(O)cc(O)cc1CCCCC", "fold change": "0.914 (inactive)"}, {"smiles": "CCCCC/C=C\\C/C=C\\C/C=C\\C/C=C\\CCCC(=O)NOCCO", "fold change": "0.931 (inactive)"}, {"smiles": "CCCCC/C=C\\C/C=C\\C/C=C\\C/C=C\\CCCCOC(CO)CO", "fold change": "0.983 (inactive)"}]}, {"test": "viability loss with induced miR-34 in A549 – imaging, A549 dox-inducible miR-34, nuclei and caspase counts, primary screen (AID 1347080)", "conditions": "A549 miR-34 inducible, Hoechst nuclei count, 48 h; measured here: relative caspase fold change +Dox/-Dox", "values": [{"smiles": "COc1ccc(/C=C/C(=O)CC(=O)/C=C/c2ccc(OC)c(OC)c2)cc1OC", "fold change": 0.752}, {"smiles": "CCCCCCC(=O)O[C@H]1CC[C@H]2[C@@H]3CC(=O)C4=CC(=O)CC[C@]4(C)[C@H]3CC[C@]12C", "fold change": 0.574}, {"smiles": "CC1OC(=O)C(C(C)C)NC(=O)C(C(C)C)OC(=O)C(C(C)C)NC(=O)C(C)OC(=O)C(C(C)C)NC(=O)C(C(C)C)OC(=O)C(C(C)C)NC(=O)C(C)OC(=O)C(C(C)C)NC(=O)C(C(C)C)OC(=O)C(C(C)C)NC1=O", "note": "(stereo not drawn)", "fold change": 1.28}, {"smiles": "COc1cc(/C=C\\c2ccc(OC)c(O)c2)cc(OC)c1", "fold change": 0.882}, {"smiles": "CCCCC/C=C\\C/C=C\\C/C=C\\C/C=C\\CCCC(=O)NC(CO)CO", "fold change": 0.877}, {"smiles": "CCCCC/C=C\\C/C=C\\C/C=C\\C/C=C\\CCCC(=O)NCCF", "fold change": 1.18}, {"smiles": "C[C@@H]1CC([C@H](O)CC2CC(=O)NC(=O)C2)C(=O)[C@@H](C)C1", "note": "(stereo partly drawn)", "fold change": 1.96}, {"smiles": "c1cc(N2CCNCC2)c2cc[nH]c2c1", "fold change": 1.51}, {"smiles": "CC(C)CC(NP(=O)(O)OC1OC(C)C(O)C(O)C1O)C(=O)NC(Cc1c[nH]c2ccccc12)C(=O)O", "note": "(stereo not drawn)", "fold change": 0.289}, {"smiles": "CCCCC/C=C\\C/C=C\\C/C=C\\C/C=C\\CCCC(=O)NC[C@@H](C)O", "fold change": 0.786}, {"smiles": "CCCCC/C=C\\C/C=C\\C/C=C\\C/C=C\\CCCC(=O)NCCOP(=O)(O)O", "fold change": 0.95}, {"smiles": "CCCCCCCC/C=C\\CCCCCCCC(=O)OC[C@@H](COP(O)(O)=S)OC", "fold change": 0.718}, {"smiles": "CCCCC/C=C\\C/C=C\\C/C=C\\C/C=C\\CCCC(=O)Nc1ccc2c(C)cc(=O)oc2c1", "fold change": 0.94}, {"smiles": "CN[C@@H]1CC2OC(C)([C@@H]1OC)n1c3ccccc3c3c4c(c5c6ccccc6n2c5c31)C(=O)NC4", "note": "(stereo partly drawn)", "fold change": 0.918}, {"smiles": "CCN1C[C@@]2(COC)C3[C@@H](OC)[C@H]4[C@H]1C3([C@@H]1C[C@@]3(O)[C@H](OC(=O)c5ccccc5)[C@@H]1[C@]4(OC(C)=O)[C@@H](O)[C@@H]3OC)[C@H](OC)C[C@H]2O", "fold change": 1.45}, {"smiles": "CCCCC/C=C\\C/C=C\\C/C=C\\C/C=C\\CCCC(=O)Nc1ccc(O)cc1C", "fold change": 0.979}, {"smiles": "CCCN(CCCN)N(O)N=O", "fold change": 0.825}, {"smiles": "CCCCCc1cc(O)c2c(c1)OC(C)(C)[C@@H]1CCC(C(=O)O)=CC21", "note": "(stereo partly drawn)", "fold change": 1.25}, {"smiles": "c1cc2cc(N3CCNCC3)ccc2cn1", "fold change": 0.665}, {"smiles": "CCCCC/C=C\\C/C=C\\C/C=C\\C/C=C\\CCCC(=O)NCC(O)CC(=O)O", "note": "(stereo not drawn)", "fold change": 1.27}, {"smiles": "COc1ccc(S(=O)(=O)N(CCO)c2ccccc2CN(C)C/C=C/c2ccc(Cl)cc2)cc1", "fold change": 1.21}, {"smiles": "CCCCC/C=C\\C/C=C\\C/C=C\\C/C=C\\CCCC(=O)Nc1cccc([N+](=O)[O-])c1", "fold change": 0.782}, {"smiles": "CN=C(NS(=O)(=O)c1ccc(Cl)cc1)N1C[C@H](c2ccccc2)C(c2ccc(Cl)cc2)=N1", "fold change": 1.16}, {"smiles": "CCCCC/C=C\\C/C=C\\C/C=C\\C/C=C\\CCCC(=O)Nc1cccc(O)c1", "fold change": 0.281}, {"smiles": "CCCCC/C=C\\C/C=C\\C/C=C\\C/C=C\\CCCC(=O)N[C@@H](C)C(=O)O", "fold change": 1.84}, {"smiles": "COC(=O)[C@@]1(O)CC2OC1(C)n1c3ccccc3c3c4c(c5c6ccccc6n2c5c31)C(=O)NC4", "note": "(stereo partly drawn)", "fold change": 1.29}, {"smiles": "CCCCCCC(=O)O[C@H]1CC[C@H]2[C@@H]3C[C@@H](O)C4=CC(=O)CC[C@]4(C)[C@H]3CC[C@]12C", "fold change": 0.446}, {"smiles": "CC[C@@]1(O)C(=O)OCc2c1cc1n(c2=O)-c2cc3ccccc3nc2C1", "fold change": 0.79}, {"smiles": "C=C1[C@@H](C)[C@H]2[C@H](Cc3ccccc3)NC(=O)C23[C@H](OC(C)=O)/C=C/[C@](C)(O)C(=O)[C@@H](C)C/C=C/[C@H]3[C@@H]1O", "note": "(stereo partly drawn)", "fold change": 0.464}, {"smiles": "COc1ccc2cc(C(C#N)OC(=O)OCC3OC3c3ccccc3)ccc2c1", "note": "(stereo not drawn)", "fold change": 0.565}, {"smiles": "COc1ccc(/C=C\\c2cc(OC)cc(OC)c2)cc1", "fold change": 1.44}, {"smiles": "CCCCC/C=C\\C/C=C\\C/C=C\\C/C=C\\CCC(C)C(=O)NCCF", "note": "(stereo not drawn)", "fold change": 1.21}, {"smiles": "CCCCC/C=C\\C/C=C\\C/C=C\\C/C=C\\CCCC(=O)NC", "fold change": 2.18}, {"smiles": "CCCC[C@@H](C)C(OC(=O)C[C@@H](CC(=O)O)C(=O)O)C(C[C@@H](C)C[C@H](O)CCCC[C@@H](O)C[C@H](O)[C@H](C)N)OC(=O)C[C@@H](CC(=O)O)C(=O)O", "note": "(stereo partly drawn)", "fold change": 0.809}, {"smiles": "O=NN(O)N1CCC[C@H]1C(=O)O", "fold change": 1.07}, {"smiles": "CCCCCCC(=O)O[C@H]1CC[C@H]2[C@@H]3C=CC4=CC(=O)CC[C@]4(C)[C@H]3CC[C@]12C", "fold change": 0.362}, {"smiles": "C=C(C)[C@@H]1CCC(C)=C[C@H]1c1c(O)cc(O)cc1CCCCC", "fold change": 1.35}, {"smiles": "CCCCC/C=C\\C/C=C\\C/C=C\\C/C=C\\CCCC(=O)NOCCO", "fold change": 0.519}, {"smiles": "CCCCC/C=C\\C/C=C\\C/C=C\\C/C=C\\CCCCOC(CO)CO", "fold change": 0.95}]}]}
